# In paper PMC5540273 (PLoS ONE, 2017):
# Where two headings read alike, the source gives them in different places.
# How the values were obtained:
# ZAK = details: concentration: 1 μM, replicates: in singlicate; n = 1
# ZAP70 = details: concentration: 1 μM, replicates: in singlicate; n = 1
# p38-alpha = test system: T1, p38-alpha; details: n = 1
# T1 construct: gene MAPK14
# p38-beta = test system: T2, p38-beta; details: concentration: 1 μM, replicates: in singlicate; n = 1
# T2 construct: gene MAPK11
# p38-delta = details: concentration: 1 μM, replicates: in singlicate; n = 1
# p38-gamma = test system: T3, p38-gamma; details: concentration: 1 μM, replicates: in singlicate; n = 1
# T3 construct: gene MAPK12
# [1] = concentration: 1 μM, replicates: in singlicate
# 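Also: KINOMEscan kinase panel screen.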
SMILES,%Inh (ZAK),%Inh (ZAP70),%Inh (p38-alpha; [1]),%Inh (p38-beta),%Inh (p38-delta),%Inh (p38-gamma),%Inh (p38-alpha; 1 µM)
C[C@@H]1CC[C@@H](C(=O)Nc2ccccc2)CN1c1cc(-c2ccc3c(N)n[nH]c3c2)nc(N)n1 [GSK2286062],0%,0%,28%,0%,13%,46%,
COc1cc(Nc2ncc3c(C)nc(-c4cc5ccccc5[nH]4)n3n2)cc(OC)c1OC [GW869516],0%,0%,9%,2%,0%,16%,
CN1CCN(Cc2cccc(-c3ccc4c(Nc5ccc(Oc6ccccc6)cc5)ccnc4c3)c2)CC1 [GW578342],79%,14%,23%,0%,37%,2%,
COc1cccc(C2=C(Nc3ccc(Cl)c(C(=O)O)c3)C(=O)NC2=O)c1 [SB-390769],0%,5%,12%,0%,45%,100%,
CN(C)S(=O)(=O)c1cc(-c2ccc3nccc(-c4cccc(S(N)(=O)=O)c4)c3c2)cnc1N [GSK1669921],0%,4%,0%,0%,44%,23%,
CC(C)c1nc(-c2cccc(NS(=O)(=O)c3c(F)cccc3F)c2F)c(-c2ccnc(Nc3ccc(N4CCOCC4)nc3)n2)s1 [GSK2008607],99.1%,0%,81%,51%,0%,0%,
COc1cc(Nc2nccc(N3CCC(NC(=O)Nc4cccc(C(C)=O)c4)C3)n2)cc(OC)c1OC (stereo not drawn) [GSK1379753],0%,12%,0%,0%,41%,0%,
O=C(Nc1ccccc1F)NC1CCN(c2ccnc(Nc3ccc(F)cc3)n2)CC1 [GSK1379800],30%,47%,32%,0%,45%,0%,
COc1ccc(-c2coc3ccc(-c4nnc(SCc5ccc(OC)c(C(F)(F)F)c5)o4)cc23)cc1,0%,0%,0%,6%,6%,16%,
Fc1ccc(-c2ncn(C3CCNCC3)c2-c2ccnc(Oc3ccc(-c4ccccc4)cc3)n2)cc1 [SB-245391],17%,24%,,60%,0%,26%,96%
c1ccc(Oc2ccc(Nc3ccnc4cc(-c5ccc(CNCCN6CCOCC6)o5)ccc34)cc2)nc1 [GW567145],77%,0%,20%,0%,0%,0%,
O=C(Nc1cccc(-c2nn3ccccc3c2-c2ccnc(Nc3cccc(C(F)(F)F)c3)n2)c1)c1c(F)cccc1F [GSK292658],80%,0%,17%,32%,24%,0%,
COc1cc(Nc2nccc(-c3c(-c4cccc(NC(=O)c5c(F)cccc5F)c4)nn4ccccc34)n2)cc(OC)c1OC [GSK323521],0%,0%,0%,7%,43%,42%,
O=C(NC1CCN(c2ccnc(Nc3ccc(F)cc3)n2)C1)c1cc2ccccc2s1 (stereo not drawn) [GSK1379716],20%,0%,7%,0%,45%,67%,
COc1ccc(Nc2nccc(N3CCC(NC(=O)Nc4cccc(OC)c4)C3)n2)cc1 (stereo not drawn) [GSK1379742],2%,3%,1%,0%,29%,0%,
Oc1cc(Nc2ccnc3cc(I)ccc23)ccc1F [GW552771],73%,0%,4%,0%,27%,0%,
O=c1[nH]cc(-c2ccc(N3CCOCC3)cc2)c2sc(-c3cn[nH]c3)cc12 [GSK2276055],69%,0%,8%,0%,41%,36%,
Cl.c1ccc(-c2ccc3c(Nc4ccc5[nH]ccc5c4)ccnc3c2)nc1 [GW440138],0%,49%,20%,0%,41%,0%,
Cc1cccc(Nc2nc(N[C@H]3CCNC3)ncc2C(N)=O)c1.Cl [GSK2197149],0%,0%,0%,0%,19%,0%,

SMILES,%Inh (ZAK),%Inh (ZAP70),%Inh (p38-alpha; [1]),%Inh (p38-beta),%Inh (p38-delta),%Inh (p38-gamma),%Inh (p38-alpha; 1 µM)
Cl.Cl.NCC(NCc1ccc(-c2ccnc3[nH]ccc23)s1)c1ccccc1 (stereo not drawn) [GSK1321565],15%,0%,27%,0%,3%,0%,
O=C(Nc1cccc(-c2nn3ncccc3c2-c2ccnc(Nc3ccccc3)n2)c1)c1c(F)cccc1F [GSK198271],96.6%,0%,99.3%,99.2%,77%,0%,
Cl.Cl.NCC(NC(=O)c1cc(-c2ccccc2)c(-c2ccnc3[nH]ccc23)s1)c1ccccc1 (stereo not drawn) [GSK1321561],46%,0%,0%,0%,47%,0%,
Cc1occc1-c1ncc(OC[C@@H](N)Cc2c[nH]c3ccccc23)cc1-c1ccc2[nH]nc(C)c2c1.O=C(O)C(F)(F)F [GSK682037],0%,0%,89%,36%,73%,72%,
COc1cccc(C(=O)Nc2cccc(Oc3ccc4nc(NC(=O)C5CC5)cn4n3)c2)c1,62%,0%,15%,16%,32%,39%,
Cc1cccc(NC(=O)Nc2ccc(Oc3ncnc4ccn(C)c34)cc2)c1,0%,0%,0%,0%,0%,0%,
COCCOCCOc1cc2ncc3c4ccc(C#N)cc4[nH]c3c2cc1OC,33%,0%,1%,0%,0%,23%,
Nc1ncc(-c2cccnc2)c2scc(-c3ccc4c(c3)CCN4C(=O)Cc3ccccc3)c12 [GSK683281],9%,0%,4%,0%,71%,0%,
CNC(=O)c1ccccc1Nc1nc(Nc2ccc(N3CCOCC3)cc2)ncc1Cl.Cl [GSK1576028],13%,6%,8%,2%,0%,13%,
c1ccc(-c2n[nH]cc2Nc2ccnc3ccccc23)nc1 [GW694077],0%,0%,2%,0%,0%,0%,
Clc1ccc(-c2nn3ncccc3c2-c2ccnc(Nc3ccc4c(c3)OCCO4)n2)cc1 [GW829116],9%,0%,99.7%,83%,13%,0%,
FC(F)(F)c1ccc(/C=C/c2cncnc2Nc2ccc3[nH]c(Cc4ccccc4)nc3c2)cc1 [GW709199],0%,9%,0%,3%,0%,35%,
O=C(Nc1n[nH]c2cc(-c3ccoc3)ccc12)C1CC1 [SB-738481],15%,0%,0%,0%,0%,1%,
CCc1ccc(-c2ccc3c(c2)-c2c(cnn2C)S(=O)(=O)N3C)cc1,3%,0%,9%,4%,23%,14%,
CC(C)(C)c1ccc2nccc(Nc3cccc(O)c3)c2c1 [GW856795],0%,42%,0%,0%,12%,18%,
COC(=O)Nc1nc2cc(Oc3ccc(NC(=O)Nc4cc(C(F)(F)F)ccc4F)cn3)ccc2[nH]1.Cl.Cl [GW681170],92%,0%,70%,34%,75%,42%,
O=C(O)C(F)(F)F.O=C(O)C(F)(F)F.O=c1[nH]ccc2nc(N[C@@H]3CCCNC3)nc(Nc3ccc(S(=O)(=O)N4CCOCC4)cc3)c12 [GSK2177277],0%,71%,0%,0%,57%,40%,
CSc1cccc2c(-c3ccncn3)c(-c3ccc(F)cc3)nn12 [GW514786],0%,8%,98%,29%,38%,2%,
